The whole screen tested about 420,000 compounds, of which about 64,000 (15%) were called active. Roughly 27% stayed inconclusive and do not appear here. The call rests on the fitted dose curve; in most records, active means well fitted inhibition curve with a large enough effect; inconclusive means small, poorly fitted or top-dose-only effect; inactive means flat fitted curve, though single readings scatter. Not all results are given here. A call without a number means that no potency is given here.
assay: qHTS for Inhibitors of human tyrosyl-DNA phosphodiesterase 1 (TDP1): qHTS in cells in absence of CPT; details: DT40 Tdp1-/- hTDP1 cells, no CPT, ATP luminescence, 48 h; activity change, negative = growth inhibition: at 46.2 µM (top of the series); further: nearly all actives have a fitted effect of over 55% in size
Summary of the method: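 Readout: luminescence from CellTiter-Glo after 30 min in the dark at RT. Cells: DT40 Tdp1-/- with stable hTDP1, 400/well. Exposure: compounds alone, ≥48 hr, 37 °C.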
Potency means the concentration at half of the fitted maximal effect.

Row | SMILES | Potency
1 | Cc1cc(C)n2c(Nc3c(C)cccc3C)c(CCc3ccccc3)nc2n1 | 16.4 µM (active)
2 | COc1ccc(NC(=O)COC(=O)c2ccc(NS(=O)(=O)/C=C/c3ccccc3)cc2)cc1 | inactive
3 | CC(C)(C)OC(=O)N1CCC(NC(=O)c2[nH]cnc2C(=O)N[C@@H](Cc2ccccc2)C(=O)OCc2ccccc2)CC1 | 13 µM (active)
4 | CCC1=C(OC(=O)N(CC)CC)N2C(=O)OC(=NCC3CC3)[C@]2(C)[C@H]2C1=CC[C@H]1C(=O)N(CC(=O)OC)C(=O)[C@H]12 | inactive
5 | CCCNCc1cc(OCC)c(OCC(=O)Nc2ccccc2)cc1Br | inactive
6 | O=C(CSCc1c(Cl)cccc1Cl)NN1C(=O)c2ccccc2C1=O | inactive
7 | NC(=O)COc1ccccc1C(=O)NC12CC3CC(CC(C3)C1)C2 | inactive
8 | Cc1ccc(CNC(=O)CCN2C(=O)[C@@H]3Cc4ccccc4CN3C2=O)cc1 | inactive
9 | Cc1ccc(-c2c(C)n([O-])c3c([n+]2=O)CCC3)cc1 | inactive
10 | C[C@H]1COc2cc(N3CCSCC3)ccc2S(=O)(=O)N1 | inactive
11 | Cc1[nH]c2ccccc2c1-c1ccc(Cl)nn1 | inactive
12 | COc1ccc2[nH]c(C(=O)Nc3ccccc3Cl)cc2c1 | inactive
13 | COc1cc(SC)ccc1C(=O)NCCOc1ccccc1Cl | inactive
14 | COc1ncnc2c1N=C1CC(C)(C)CC(N)=C1S2 | inactive
15 | Cc1cc(NCc2cccnc2)no1 | inactive
16 | Cc1ccc(CC2CC(=O)N(c3ccc4c(c3)OCCO4)C2=O)cc1 (stereo not drawn) | inactive
17 | O=C(Nc1cccc(S(=O)(=O)NC2=NCCC2)c1)c1ccc(F)cc1F | inactive
18 | CC1Cc2cc(S(=O)(=O)CCC(=O)Nc3ccc(F)c(Cl)c3)ccc2N1C(=O)C1CC1 (stereo not drawn) | 10.3 µM (active)
19 | COc1ccc(CN2C(=O)C(CC(=O)NCc3cccc4ccccc34)CC(C(=O)N3CCOCC3)=C2C)cc1 (stereo not drawn) | inactive
20 | O=C(Nc1cccc(Cl)c1)OCc1ccccn1 | inactive
21 | CC(=O)c1cccc(NC(=O)N2CCCC2C(=O)NCCC(C)C)c1 (stereo not drawn) | inactive
22 | CC(=O)NCC(=O)NC1CCCc2c1cnn2-c1ccccc1F (stereo not drawn) | inactive
23 | COc1cccc(NC(=O)CN(C)C(=O)c2cc(C3CC3)nn2-c2ccccc2)c1 | inactive
24 | O=c1c2ccccc2nc2n1C(CSCc1cccc(C(F)(F)F)c1)CS2 (stereo not drawn) | 3.66 µM (active)
25 | COc1ccc(COC(=O)NC(C(=O)O)c2ccccc2)cc1 (stereo not drawn) | inactive

Row | SMILES | Potency
26 | CCn1cc(C(=O)NCCC(=O)NCCO)c(=O)c2cc3c(cc21)OCO3 | inactive
27 | COc1ccc(S(=O)(=O)N2CCOCC2)cc1C(=O)Nc1nc2ccccc2s1 | inactive
28 | O=C(CN1C(=O)CCC1=O)Nc1ccc(S(=O)(=O)N2CCOCC2)cc1 | inactive
29 | CC(=O)N1CCc2c(sc(NC(=O)CCS(=O)(=O)c3ccc(C)cc3)c2C(N)=O)C1 | inactive
30 | COc1ccc(CCNC(=O)CSCc2ccc(Br)cc2)cc1OC | inactive
31 | COc1ccccc1NC(=O)CCC(=O)N1CC(C)Oc2ccc(C)cc21 (stereo not drawn) | 16.4 µM (active)
32 | COc1ccccc1NC(=O)c1c(Br)cnn1C | inactive
33 | CCCNC(=O)c1ccc(Cl)c(Cl)c1 | inactive
34 | COc1ccc(-c2nnc(SC(=O)N3c4ccccc4Sc4ccccc43)o2)cc1 | 7.94 µM (active)
35 | CCCCOC(=O)Nc1nnc(CC(=O)NCc2ccccc2)s1 | inactive
36 | O=C(CC1C(=O)NCCN1CC(c1ccccc1)c1ccccc1)NCCc1cn[nH]c1 (stereo not drawn) | inactive
37 | CCN(C(=O)COC(=O)c1c(C)nn(-c2ccccc2)c1Cl)c1c(N)n(Cc2ccccc2)c(=O)[nH]c1=O | inactive
38 | NC(=O)Cn1cc(/C=N\NS(=O)(=O)c2ccccc2)c2ccccc21 | inactive
39 | O=C(CSc1ncccn1)N1CCCC1 | inactive
40 | Nn1c(SCc2ccccc2)nnc1C1CCCCC1 | inactive
41 | COc1ccc(C)cc1NC(=O)CSc1cccc[n+]1[O-] | inactive
42 | CCN(CC)C(=O)CSc1nnc(C2CCCCC2)o1 | inactive
43 | CC(CC(=O)N1CCN(c2ccccc2)CC1)c1ccccc1 (stereo not drawn) | inactive
44 | Cc1ccc2[nH]c(=O)c(COC(=O)c3ccccn3)cc2c1 | inactive
45 | CCOc1ccc2[nH]c(=O)c(CN(Cc3nnnn3CCc3ccccc3)CC3CCCO3)cc2c1 (stereo not drawn) | 14.6 µM (active)
46 | C#CCCCc1nc2ccccc2c(=O)n1N | inactive
47 | Cn1c(N)c(C(=O)COC(=O)/C=C/c2cccc(C(F)(F)F)c2)c(=O)n(C)c1=O | inactive
48 | CCCCCc1ccc(-c2ccc(C(=O)O)cc2)nc1 | inactive
49 | O=C(CC1CCCCC1)NCc1ccco1 | inactive
50 | COc1ccc(OCCCn2c(C)nc3cc(C)c(C)cc32)cc1 | 10.3 µM (active)

Row | SMILES | Potency
51 | COc1cccc(CNC(=O)C2CCCN(S(=O)(=O)N3CC(C)CC(C)C3)C2)c1 (stereo not drawn) | inactive
52 | COc1ccccc1OCC(=O)Nc1ccccc1C(=O)NC1CC1 | inactive
53 | CCOC(=O)C1(C)NC(c2ccco2)C2C(=O)N(c3ccccc3)C(=O)C21 (stereo not drawn) | inactive
54 | Cc1ccc(S(=O)(=O)n2cccc2CO)cc1 | inactive
55 | CCOc1ccc(N(Cc2ccccc2)C(=O)c2nc(S(C)(=O)=O)ncc2Cl)cc1 | 0.58 µM (active)
56 | CCSc1nc2sc3c(c2c(=O)[nH]1)CC(C)(C)OC3 | inactive
57 | CC(C)(C)CC(=O)Nc1nnc(SCC(=O)NCc2cccs2)s1 | inactive
58 | Cc1ccc(C)c2c1cc(C)c1nnc(SCC(=O)Nc3cccc(C(=O)O)c3)n12 | inactive
59 | COC(=O)c1cc(NC(=O)c2ccco2)ccc1N1CCOCC1 | inactive
60 | N#Cc1ccc(OCC(=O)NC(=O)NC2CCS(=O)(=O)C2)cc1 (stereo not drawn) | inactive
61 | CC(=O)c1cccc(-c2cnc3c(NC=O)cc(-c4ccccc4Oc4ccccc4)cn23)c1 | 14.6 µM (active)
62 | COC(=O)c1ccc(NC(=O)c2cc(Cl)ccc2OC)cc1 | inactive
63 | CCN1CCC(=NNC(=O)c2ccc(C)c([N+](=O)[O-])c2)CC1 | inactive
64 | NC(=O)c1nsc(C(=O)N(CCCN2CCOCC2)C(C(=O)NC2CCCCC2)c2ccc(Cl)cc2)c1N (stereo not drawn) | inactive
65 | Nc1[nH][nH]c(=O)c1N=Nc1ccc2c(c1)OCO2 | inactive
66 | O=C1[C@@H](c2ccccc2)[C@@H](c2ccccc2)N1c1cccnc1 | 8.2 µM (active)
67 | O=C1C[C@@H]2c3c(cccc3CN1Cc1ccccc1)C[C@@H](O)[C@H]2O | inactive
68 | CC(=O)c1cccc(NC(=O)Nc2ccc(C)cc2)c1 | inactive
69 | CCc1ccccc1NC(=O)CCOc1ccccc1 | inactive
70 | COc1ccc(OCCCC(=O)OC(C)C(=O)Nc2ccccc2[N+](=O)[O-])cc1 (stereo not drawn) | inactive
71 | CC(C)(C)OC(=O)N1CCC(C(=O)NNC(=O)c2ccc(Cl)cc2Cl)CC1 | inactive
72 | COC(=O)c1ccc2nc(-c3ccccc3)c(Cc3ccc(OC)cc3C)n2c1 | 23.1 µM (active)
73 | COC(=O)C1=CN(c2c(C)cc(C)cc2C)C(N)=C(C#N)C1c1cccc(F)c1 (stereo not drawn) | 14.6 µM (active)
74 | CCOc1ccc(NC(=O)C(=O)NCCc2csc3nc(-c4ccccc4F)nn23)cc1 | inactive
75 | CN(C)S(=O)(=O)c1ccc(N2CCCC2)c(C(=O)NCc2ccccc2)c1 | inactive

Row | SMILES | Potency
76 | Brc1cc(Br)c(Oc2cc(Br)c(Br)cc2Br)cc1Br | inactive
77 | COC(=O)c1cccc(N2C(=O)C3C4C=CC(CC4)C3C2=O)c1 (stereo not drawn) | inactive
78 | Cn1c(=O)cc(OCC(=O)N2CCN(c3ccccc3)CC2)c2ccccc21 | inactive
79 | O=C1CSC2=NCN(c3ccccc3)CN12 | inactive
80 | Cc1onc(-c2ccccc2)c1-c1nnc(COC(=O)c2ccc(N(C)C)cc2)o1 | 20.6 µM (active)
81 | O=C(NCc1ccco1)C(=O)c1cn(CC(=O)N2CCCCCC2)c2ccccc12 | inactive
82 | COc1ccc(C(=O)NC(=S)N2CCNC(=O)C2CC(=O)OC(C)C)cc1 (stereo not drawn) | inactive
83 | Cn1c(C(=O)OC(C(=O)NC2CCCCC2)c2ccccn2)cc2sccc21 (stereo not drawn) | inactive
84 | CCN(CC(=O)Nc1ccc(NC(C)=O)cc1)C(=O)C1CC(=O)N(c2ccc3c(c2)OCCO3)C1 (stereo not drawn) | inactive
85 | O=C(O)/C=C/c1ccc(S(=O)(=O)N2CCCCCC2)cc1 | inactive
86 | CCOC(=O)c1ccc2c(c1)nc(SCC(=O)NC(C)C)n2CC | inactive
87 | Cc1nnsc1C(=O)N/N=C/c1cccc(C(F)(F)F)c1 | inactive
88 | CC(=O)Nc1cccc(C(=O)OCN2C(=O)c3ccccc3C2=O)c1 | inactive
89 | CC(C)CCN(C(=O)Nc1ccc(Cl)c(Cl)c1)C(C)c1cccs1 (stereo not drawn) | 18.4 µM (active)
90 | O=C(Cn1ccc(=O)[nH]c1=O)Nc1ccc(C(=O)O)c(O)c1 | inactive
91 | CCOc1ccc(Nc2nc(Cl)nc(N3CCN(c4ccc(OC)cc4)CC3)n2)cc1 | 13 µM (active)
92 | CCC(O)CNc1nc(-n2nc(C)cc2C)nc2sc3c(c12)CC(C)(C)OC3 (stereo not drawn) | 10.3 µM (active)
93 | O=C(CSc1nc2ccccc2c(=O)n1-c1ccccc1F)N1CCOCC1 | inactive
94 | O=C1CCNCCN1[C@H](CO)Cc1ccccc1 | inactive
95 | O=C(CN1C(=O)CSc2ncccc21)N1CCOCC1 | inactive
96 | COC(=O)C[C@H]1C=C[C@H](NC(=O)c2ccc(F)cc2)[C@@H](CO)O1 | inactive
97 | COc1cc(/C=C/C(=O)O)cc(S(=O)(=O)Nc2ccccc2SC)c1OC | inactive
98 | Cc1cc(N2CCN(c3ccc(F)cc3)CC2)n2ncnc2n1 | 16.4 µM (active)
